Measured values: PubChem BioAssay AID2147 (National Center for Advancing Translational Sciences (NCATS), 2009)
About 3,600 (1.6%) of roughly 230,000 compounds were called active. Where a call stands in place of a potency, no number is given. Not shown: some 15% with an inconclusive outcome. Calls follow the shape of the dose curve; as a rule, active = well fitted inhibition curve with a large enough effect (not every such curve was filed as active); inconclusive = small, poorly fitted or top-dose-only effect, or another doubt; inactive = no such curve, though single readings can be large or run the other way. The full list was thinned out, with actives kept by preference.

The compounds below were run against Lysine-specific demethylase 4E (Homo sapiens) (UniProt B2RXH2) (assay: qHTS Assay for Inhibitors of Human Jumonji Domain Containing 2E (JMJD2E)). Details: JMJD2E catalytic domain, FDH-coupled NADH fluorescence (FDH is formaldehyde dehydrogenase); series mostly up to 57.1 µM.
From the text: Assay Provider: Structural Genomics Consortium [SGC] Screening Center PI: Austin, C.P. Screening Center: NIH Chemical Genomics Center [NCGC] The fine interplay among methylation states of several lysine residues on the tails of histone proteins is a major determinant of the transcriptional state of the associated DNA coding regions and is commonly referred to as the histone code. Histone lysine demethylases catalyze the removal of methyl groups from methylated lysine sidechains on histones H3 and H4, thus antagonizing the reactions catalyzed by histone lysine methyltransferases. […] In search for novel inhibitors of JMJD2E demethylase, a member of the largest set of histone demethylases belonging to the Fe(II) and 2-oxoglutarate oxygenase (2OG) superfamily, we performed a quantitative high-throughput screen (Inglese 2006) by using an assay which utilizes a trimethylated peptide substrate corresponding to a fragment of histone H3 (sequence ARKme3STGGK) with detection of the formaldehyde co-product in real time by a formaldehyde dehydrogenase (FDH) coupled reaction. FDH catalyzes oxidation of formaldehyde to formic acid with the concomitant reduction of the non-fluorescent beta-nicotinamide adenine dinucleotide hydrate (NAD+) cofactor to the fluorescent NADH co-product. References: Inglese, J., Auld, D., Jadhav, A., Johnson, R., Simeonov, A., Yasgar, A., Zheng, W. and Austin, C. Proc Natl Acad Sci USA 2006, 103, 11473-11478. N. R. Rose, S. S. Ng, J. Mecinovic, B. M. Lienard, S. H. Bello, Z. Sun, M. A. McDonough, U. Oppermann and C. J. Schofield, J Med Chem, 2008, 51, 7053-7056. Sakurai, M., Rose, N., Schultz, L., Quinn, A., Jadhav, A., Ng, S., Oppermann, U., Schofield, C.J. and Simeonov, A. Mol BioSystems 2009, in press. S. Michael, D. Auld, C. Klumpp, A. Jadhav, W. Zheng, N. Thorne, C. Austin, J. Inglese and A. Simeonov, Assay Drug Dev Technol, 2008, 6, 637-657.
Reagents and Controls: Ferrous ammonium sulfate, (+)-sodium L-ascorbate, beta-nicotinamide adenine dinucleotide hydrate (NAD+), Tween-20, formaldehyde dehydrogenase from P. putida (FDH), and disodium 2-oxoglutarate were from Sigma (St. Louis, MO). Black solid-bottom 384-well or 1,536-well assay plates were from Greiner Bio-One (Monroe, NC). Enzyme was supplied by Prof. Udo Oppermann, SGC-Oxford. The catalytic domain of human JMJD2E (residues 1-337) was produced as an N-terminally His6-tagged protein in E. coli, and purified by Ni-affinity chromatography and size-exclusion chromatography, and stored in HEPES 50 mM/ NaCl 500 mM pH 7.5, as reported in Rose 2008. The trimethylated histone peptide substrate ARK(me3)STGGK was synthesized and HPLC-purified by the Tufts University Core Facility (Boston, MA). Substrate solution (Sakurai 2009) contained 50 uM ARK(me3)STGGK, 0.00025 U/uL FDH, 50 uM 2-oxoglutarate, 250 uM NAD+, 1 mM ascorbate, and 10 uM ferrous ammonium sulfate. Controls and plate map: Buffer (150 mM HEPES pH 7.5 containing 0.01% Tween-20) in columns 3 and 4 as negative control (no enzyme) and 100 nM JMJD2E final concentration in columns 1,2, and 5-48. Assay Steps: Enzyme and buffer solutions (3 uL) were dispensed into a 1,536-well Greiner black solid-bottom assay plate. The library compounds (23 nL) were transferred using a Kalypsys pintool equipped with 1,536-pin array. The plate was incubated at room temperature (15 min), and then a 1 uL aliquot of substrate solution was added to initiate the reaction. The plate was transferred to ViewLux imager where an initial reading using standard UV optics (Ex 340 nm, Em 450 nm) was obtained. The plate was then removed from the reader, incubated for 30 minutes at room temperature, and returned to the reader for a second fluorescence reading. A fully automated robotic screening system (Kalypsys Inc, San diego, CA) was used to perform the above steps as described previously (Michael 2008). […]
Also: nearly all actives have a fitted effect of over 50% in size.
Potency is read from the fitted curve at half-maximal effect.

Lysine-specific demethylase 4E (Homo sapiens), sequence (B2RXH2 1-337 limits assumed): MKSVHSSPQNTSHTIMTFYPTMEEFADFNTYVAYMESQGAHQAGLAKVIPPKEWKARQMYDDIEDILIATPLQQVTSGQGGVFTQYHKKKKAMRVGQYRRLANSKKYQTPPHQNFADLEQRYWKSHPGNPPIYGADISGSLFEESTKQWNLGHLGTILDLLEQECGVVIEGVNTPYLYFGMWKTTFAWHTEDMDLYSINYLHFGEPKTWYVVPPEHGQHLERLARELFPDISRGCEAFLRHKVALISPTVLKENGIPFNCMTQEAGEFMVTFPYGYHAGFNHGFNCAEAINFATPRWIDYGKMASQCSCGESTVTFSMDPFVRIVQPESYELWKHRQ

SMILES	Potency
O=C(NC(=O)N1CCSCC1)c1c(Cl)cccc1Cl	inactive
NC(=O)C1=C[C@@H](c2csc3ccccc23)C[C@@H](OCc2ccc(CO)cc2)O1	22.4 µM (active)
Cc1oc(C(N)=O)cc1COc1ccc(C(N)=O)cc1	inactive
CC1OC(OCC2OC(Oc3c(-c4ccc(O)c(O)c4)oc4cc(O)cc(O)c4c3=O)C(O)C(O)C2O)[C@@H](O)C(O)C1O (stereo not given in full)	7.08 µM (active)
Cc1noc(C)c1-c1nc(CSc2ccc(Cl)cc2)no1	inactive
C/C(=N\NC(=O)c1ccc(C)cc1)C1C(=O)c2ccccc2C1=O	25.1 µM (active)
CCOC(=O)c1c(C)oc(C)c(C(=O)OCC)c1=O	inactive
Cc1ccc(CN2CCN(Cc3cn(C)nc3-c3ccccc3)CC2CCO)o1 (stereo not given)	inactive
O=C1CC(Sc2ncn[nH]2)C(=O)N1c1ccccc1 (stereo not given)	2.24 µM (active)
Cc1csc(NC(=O)NC2(C(F)(F)F)Oc3ccccc3O2)n1	inactive
O=c1cc(-c2ccc(O)c(O)c2)oc2cccc(O)c12	20 µM (active)
CC(=O)N1CCC(N(C(=O)Nc2ccc(Cl)cc2)C(C)C)CC1	inactive
CS(=O)(=O)c1ccc(Cl)c(NC(=O)Nc2ccccc2)c1	inactive
Cc1cccc(-[n+]2c(-c3cccc(Br)c3)[nH]c3nc4ccccc4nc32)c1	25.1 µM (active)
COC(=O)C1=C(N)Oc2cc(C)[nH]c(=O)c2C1c1ccc(Cl)cc1 (stereo not given)	inactive
O=C(CCC(=O)Nc1ccccc1)N/N=C/c1ccccc1F	inactive
Nc1nc(Sc2ncccc2[N+](=O)[O-])n[nH]1	inactive
Oc1ccc(N2CCN(C(=S)NCc3ccccc3)CC2)cc1	inactive
Cc1ccccc1Nc1nnc(C)c(=O)[nH]1	inactive
Oc1ccc(N=Cc2sc3ccccc3c2Cl)cc1	12.6 µM (active)
CCCCCCCCCCCCC(NC(C)=O)(C(=O)OCC)C(=O)OCC	inactive
Nc1nc(Nc2ccccc2)nc(NCCO)c1[N+](=O)[O-]	inactive

SMILES	Potency
CCOC(=O)N1CCN(c2c(NCCN3CCN(c4ccccc4F)CC3)c(=O)c2=O)CC1	inactive
c1ccc(Nc2n[nH]nc2-c2ccccc2)cc1	inactive
Cn1c(C(=O)O)ccc1S(=O)(=O)N(Cc1ccccc1)Cc1ccccc1	inactive
CC(C)CCNC(=O)C1CCC(CNc2c(N3CCC(C)CC3)c(=O)c2=O)CC1 (stereo not given)	inactive
O=C(O)c1ccc(NC(=O)c2cn(-c3ccccc3)nc2-c2ccc(Cl)cc2)cc1	inactive
COCCn1c(SCC(=O)Nc2cc(OC)ccc2OC)nc2c(c1=O)SC(C)C2 (stereo not given)	inactive
O=C(N/N=C/c1ccc([N+](=O)[O-])o1)c1cccc(S(=O)(=O)N2CCOCC2)c1	inactive
COc1ccc(OC)c(Nc2nc(-c3ccc(O)c(O)c3)cs2)c1	28.2 µM (active)
O=C(COC(=O)c1c2c(nc3ccccc13)/C(=C\c1cccs1)CCC2)Nc1ccccc1Cl	inactive
COc1ccc(N(C(=O)c2cccnc2)S(=O)(=O)c2ccc3c(c2)n(C)c(=O)n3C)cc1	inactive
Cc1nc2ccccc2n1CC(=O)N/N=C/c1cccnc1	inactive
CCCn1nc(C(=O)N2CCCc3ccccc32)c2ccccc2c1=O	inactive
O=C(CSc1nnnn1-c1ccc(O)cc1)c1ccc(F)cc1	inactive
Cc1ccc(NC(=O)c2ccn(C(=O)Nc3ccccc3)n2)c(C)c1	inactive
Cc1c([N+](=O)[O-])c(N)nn1C	inactive
CC#CC[N+](C)(C)CCCCCC	inactive
COc1ccc(C2C(C#N)=C(/N=C/N3CCOCC3)OC3=C2C(=O)CC(C)(C)C3)cc1OC (stereo not given)	inactive
Nc1ccccc1SC(C[N+](=O)[O-])c1ccccc1 (stereo not given)	6.31 µM (active)
CCOc1ccc(/C=N/NC(=O)CSc2ccccn2)cc1O	inactive
O=C1CSC(=S)N1/N=C/c1ccc(O)c([N+](=O)[O-])c1	inactive
CCOC(=O)C1CCN(CCC(=O)Nc2cccc(C)c2)CC1	inactive
CCn1c2ccccc2c2cc(NC(=O)Nc3ccc([N+](=O)[O-])cc3C)ccc21	inactive

SMILES	Potency
O=C(c1cc(COc2c(F)cccc2F)on1)N1CCSCC1	inactive
CC1=NCCN1S(=O)(=O)c1cccc([N+](=O)[O-])c1	inactive
O=S(=O)(NCCc1csc(-c2ccccc2)n1)c1cccnc1	inactive
O=C(c1cccnc1)N(c1cc2sc(=O)oc2c2ccccc12)S(=O)(=O)c1ccccc1	14.1 µM (active)
CSc1n[nH]c(=S)n1N	31.6 µM (active)
O=C(C[n+]1ccc2c(c1)nnn2-c1ccccc1)c1ccc(Cl)cc1	inactive
Cc1cc(-c2nnc(CCC(=O)NC(c3ccccc3)c3ccccc3)o2)no1	inactive
COc1ccc(C2CC(c3ccccc3)=NN2C(=O)CSc2nccc(=O)[nH]2)cc1 (stereo not given)	inactive
CCn1c(SCC(=O)N/N=C/c2ccncc2)nc2ccccc21	inactive
CC(=O)c1c(C)[nH]c(=S)c(C#N)c1-c1ccc(F)cc1	inactive
COCCCNC(=S)N(Cc1ccccc1)Cc1ccc(F)cc1	inactive
CC(C)(C)OC(=O)NCCCCCC(=O)N/N=C/c1coc2ccccc2c1=O	inactive
O=C(CCN1CCCCC1)N=Nc1c(O)[nH]c2ccccc12	inactive
O=C(NCc1ccco1)O[C@@H]1C(=O)c2cc(Br)ccc2O[C@H]1c1ccc2c(c1)OCO2	inactive
CN(C)C(=S)Nc1ccc(Br)cc1Cl	inactive
Cc1ccc(/C=N/NC(=O)CSc2nc3ccccc3o2)cc1	inactive
O=c1ccnc(Nc2ccc(Cl)cc2)[nH]1	inactive
COc1ccc(N2CCN(Cc3ccc(Br)s3)CC2)cc1	14.1 µM (active)
c1cnn(-c2cc(N3CCOCC3)ncn2)c1	inactive
CCOc1ccccc1N=C1NC(=O)CS1	inactive
CN(C)C(=O)c1cccn(Cc2cccc(C(F)(F)F)c2)c1=O	inactive
O=C(NNC(=S)NC(=O)c1cn(-c2ccccc2)nc1-c1ccccc1)c1ccncc1	14.1 µM (active)

SMILES	Potency
O=C(NCc1nnc(SCC(=O)N2CCC(Cc3ccccc3)CC2)o1)c1ccco1	inactive
COc1cccc(/C=N\NC(=O)C2=NNC(=O)C2C)c1O (stereo not given)	7.08 µM (active)
O=C(CSc1nnnn1-c1ccc(O)cc1)N1N=C(c2ccc3ccccc3c2)CC1c1ccccc1 (stereo not given)	1.41 µM (active)
Cc1ccnc(Nc2nc3ccccc3s2)n1	inactive
O=C(NCc1ccccc1)c1ccc(S(=O)(=O)Nc2cccc(C(F)(F)F)c2)cc1	inactive
O=C(Nc1ccc2c(c1)OCCO2)c1cnccn1	inactive
CCC1C(C#N)=C(SC)NC2=C1C(=O)CC(C)(C)C2 (stereo not given)	inactive
CCN(CC)c1ccc(/C=N/Nc2nc(C)cc(C)n2)c(O)c1	inactive
O=C(COC(=O)c1ccc2c(c1)OCCO2)NCc1ccccc1	inactive
CCN(CC)c1ccc(/C=N/NC(=O)c2cnccn2)c(O)c1	10 µM (active)
C=CCNC(=O)CSc1nc2scc(-c3ccco3)c2c(=O)n1CC=C	inactive
COc1ccc(N2CCN(Cc3nnc(-c4ccccc4)o3)CC2)cc1	inactive
c1ccc(CSc2nnc(-c3ccco3)n2Cc2ccccc2)cc1	inactive
O=C(Nc1ccccc1)N1CCN(C2c3ccccc3-c3ccccc32)CC1	inactive
O=C(N/N=C/c1ccc(O)c(O)c1)C1c2ccccc2Oc2ccccc21	14.1 µM (active)
Cc1cc(C)n(CC(C)NCc2c(C(=O)N3CCOCC3)nc3c(C)cccn23)n1 (stereo not given)	inactive
O=C(Nc1cc(N2CCOCC2)ncn1)NC1(C(F)(F)F)Oc2ccc(Cl)cc2O1 (stereo not given)	14.1 µM (active)
O=C(O)CCCCCCCCCC[n+]1ccccc1	inactive
Cc1nnc(N/N=C/c2cccs2)[nH]c1=O	inactive
Cc1cc(=O)[nH]c(S)c1C#N	28.2 µM (active)
O=C1/C(=C/c2cccs2)SC(=S)N1C1CCS(=O)(=O)C1 (stereo not given)	inactive
CC(C)NC[C@H](O)c1ccc2ccccc2c1	inactive

SMILES	Potency
O=C(Cc1ccccc1)Nc1c(Cl)ccc2nsnc12	inactive
CN(C)S(=O)(=O)c1cccc(C(=O)Nc2cccnc2)c1	inactive
CCOC(=O)c1c(C)[nH]c(=S)c(C#N)c1-c1ccccc1	inactive
O=[N+]([O-])c1ccccc1NCc1ccc(Cl)cc1	inactive
Cc1ccnc(SCC(N)=O)n1	inactive
CC(C)C[C@@H](CC(=O)N[C@@H](CCC(=O)O)CC(=O)O)NC(=O)[C@@H]1CCCC[C@H]1NC(=O)C[C@@H](NC(=O)C[C@H](Cc1c[nH]c2ccccc12)NC(=O)[C@@H]1CCCC[C@H]1N)C(C)C	15.8 µM (active)
Cc1cc(=O)[nH]c(=S)[nH]1	inactive
Fc1ccc(N2CCN(Cc3cnc(Oc4ccc(Br)cc4)s3)CC2)cc1	inactive
Cn1c(SCC(=O)Nc2ccc(Cl)cc2)nc(O)cc1=O	inactive
O=c1cnnc(Nc2ccccc2)[nH]1	inactive
CC(OC(=O)c1ccc(NS(=O)(=O)c2ccc3[nH]c(=O)[nH]c3c2)cc1)C(=O)Nc1cccc(Cl)c1Cl (stereo not given)	inactive
O=C(NC(=S)Nc1ccc(S(=O)(=O)N2CCOCC2)cc1)c1ccccc1[N+](=O)[O-]	inactive
Cc1cc(C)c(C)c(S(=O)(=O)N[C@@H](C)C(=O)OC(C)C(=O)NC(N)=O)c1C (stereo not given in full)	inactive
O=C1CCCC(O)=C1N=Nc1ccc(S(=O)(=O)N2CCOCC2)cc1	inactive
CCc1cc(CNC(=O)CC2C(=O)NCCN2Cc2ccccc2C(F)(F)F)on1 (stereo not given)	inactive
c1ccc(C2c3[nH]c4ccccc4c3CCN2Cc2cccn2-c2cccnc2)nc1 (stereo not given)	14.1 µM (active)
CCOC(=O)c1c(CC(C)C)csc1/N=C/C1=C(O)CCCC1=O	inactive
O=C(CCCCCNC(=O)c1ccccc1)N/N=C/c1ccccc1	inactive
O=C(Nc1cn(-c2ccccc2)nc1-c1ccccc1)c1ccccc1	inactive
O=C(CCCN1C(=O)/C(=C\c2ccccc2)SC1=S)Nc1ccccc1O	inactive
O=C(CSc1ncn[nH]1)Nc1nc(-c2cccc([N+](=O)[O-])c2)cs1	inactive
Cc1ccnc(-n2sc3ccccc3c2=O)n1	12.6 µM (active)
